Measured values from PubChem BioAssay (Tox21).
Inconclusive results are not listed. Active and inactive are the calls of the source. The call rests on the fitted dose curve; in most records, active means well fitted inhibition curve with a large enough effect in the repeat runs; inconclusive means weak or mixed curves, or effect the other way; inactive means no such curve, though single readings can be large or run the other way. Non-standard residues stand in square brackets, D forms with d. Residues, ends and D or L forms follow the SMILES beside them. *: point of attachment. Sta = CC(C)C[C@H](N)[C@@H](O)CC(=O)O; Isovaleryl = CC(C)CC(=O)*

assay: qHTS assay to identify small molecule antagonists of the retinoic acid receptor (RAR) signaling pathway (AID 1159552; further: nearly all actives have a fitted effect of over 50% in size); settings: C3RL4 RARE luciferase reporter, retinol-stimulated, 6 h; series mostly up to 92.4 µM
Excerpt: National Center for Advancing Translational Sciences [NCATS]
NIH Chemical Genomics Center [NCGC]
U.S. Environmental Protection Agency [EPA]
National Institutes of Environmental Health Sciences [NIEHS]
National Toxicology Program [NTP]
U.S. Food and Drug Administration [FDA]
All-trans Retinoic acid (atRA) is the potent natural metabolite of retinol and plays an important role in normal embryonic development and maintenance of cellular phenotype in adult animals. atRA is the activating ligand for the retinoic acid receptors (RARs) which form heterodimers with retinoid X receptors (RXRs) on the retinoic acid response element (RARE). Through activation of the RAR/RXRs nuclear receptors, atRA regulates the transcription of a large number of protein-coding genes and regulatory RNAs. Intracellular levels of atRA are controlled by the retinol signaling pathway (RSP) that regulates the biosynthesis and catabolism of atRA to maintain physiological levels. Chemicals that interfere with the RSP can cause abnormal intracellular levels of atRA and therefore are potential developmental toxicants. To assess compounds for the potential adverse effect on embryonic development through interfering with retinol signaling, a cell-based RARE luciferase reporter gene assay was used. C3RL4 cell line (OARSA/CFSAN/FDA, Laurel, MD) was used to screen Tox21 10K compound library for identifying inhibitors of the RSP.
Tox21 Assay Protocol Summary:
C3RL4 cells were seeded at 1,000/well in 4 uL of assay medium into white solid 1,536-well tissue culture plates (Greiner Bio-One North America Inc. Monroe, NC) using a Multidrop Combi (Thermo Scientific, Waltham, MA) dispenser. After incubation at 37 C and 5% CO2 for an overnight, 23 nL of compounds dissolved in DMSO, positive control or DMSO only were transferred by a Pintool station (Kalypsys, San Diego, CA). One ul of 1 uM (final concentration) of Retinol was added right after the compound addition by using a Flying Reagent Dispenser (FRD) (Aurora Discovery, San Diego, CA). After 6 hr incubation at 37 C and 5% CO2, 5 uL of Amplite Luciferase reagent (AAT Bioquest Inc. Sunnyvale, CA) was added to each assay plate using an FRD. Luminescence was quantified on a ViewLux plate reader (PerkinElmer, Waltham, MA) after 30 min incubation at room temperature.
On the % scale 0 is the no-effect control and ±100 the full control effect.

SMILES	outcome	activity, negative = inhibition
Cc1ccc(S(=O)(=O)NC(=O)NN2CC3CCCC3C2)cc1 (stereo not given)	inactive	
CN(C)CCCN(C)C		0.227% [at 8.39 µM] (inactive)
CC(=O)/C=C/C=C1/C2CCC(C2)C1(C)C (stereo not given)	inactive	
CCCCCCCC(=O)N(C)C	inactive	
CCCCCCCCCCCCCCCCN(C)C		3.34% [at 8.39 µM] (inactive)
CC(C)C[P+](C)(CC(C)C)CC(C)C	inactive	
COc1ccccc1N1CCN(CC(O)COc2cc(OC)c(OC)c(OC)c2)CC1 (stereo not given)	inactive	
CC(=O)c1ccc2ccc3ccccc3c2c1	inactive	
CC(C)c1cc(C(C)C)cc(C(C)C)c1	inactive	
CC(C)CC(=O)N[C@H](C(=O)N[C@H](C(=O)N[C@@H](CC(C)C)[C@@H](O)CC(=O)N[C@@H](C)C(=O)N[C@@H](CC(C)C)[C@@H](O)CC(=O)O)C(C)C)C(C)C (Isovaleryl-VV[Sta]A[Sta]-OH)	inactive	
Cc1ccccc1C#N	inactive	
C[C@]12C=CC(=O)C=C1[C@@H](F)C[C@@H]1[C@@H]2[C@@H](O)C[C@@]2(C)[C@H]1CC[C@]2(O)C(=O)CO	inactive	
O=C(O)P(=O)(O)O	inactive	
COc1cnc(NS(=O)(=O)c2ccc(N)cc2)nc1	inactive	
CCCC[O][Al]([O]CCCC)[O]CCCC	inactive	
c1cc2ccc3ccc4ccc5cccc6c(c1)c2c3c4c56		-1.28% [at 3.27 µM] (inactive)
CC(C)(C)C(=O)CC(=O)C(C)(C)C	inactive	
C=C(C)C(=O)OCCCC	inactive	
CCCCCCCCCCCCCC(=O)OCC	inactive	
CC(C)(C)c1ccc(N)cc1	inactive	

SMILES	outcome	activity, negative = inhibition
CCOC(=O)COc1ccc2c(C)c(CCN(CC)CC)c(=O)oc2c1Cl	inactive	
CCCc1ncc(C(=O)O)s1	inactive	
CC(C)(O)CCCC1=CCC(C=O)CC1 (stereo not given)	inactive	
CC(C)(C)c1ccc(C(=O)CCCCl)cc1	inactive	
CC(=O)Nc1ccc(OCCOCCOc2ccc(NC(C)=O)cc2)cc1	inactive	
c1coc(Cn2cccc2)c1	inactive	
CCO/C=C1\N=C(c2ccccc2)OC1=O	inactive	
CC1(C)CC(N)CC(C)(C)N1	inactive	
O=C(O)CCC(=O)Nc1ccc(S(=O)(=O)Nc2nccs2)cc1	inactive	
BrCCOc1ccccc1	inactive	
CC1(C)C(=O)C(C)(C)C1=O	inactive	
C=CC(=O)OCC[N+](C)(C)C	inactive	
O=C1CC2(CCCC2)CC(=O)N1CCNCC1COc2ccccc2O1 (stereo not given)	inactive	
COc1cc2nc(N3CCN(C(=O)C4CCCO4)CC3)nc(N)c2cc1OC (stereo not given)	inactive	
N=C(N)N1CCc2ccccc2C1		-2.43% [at 8.39 µM] (inactive)
C=CCCCCCCCCOC(C)=O	inactive	
CCCCN1C(=O)c2ccccc2C1=O	inactive	
CCCCOCCCC	inactive	
Cc1ccc2cccnc2c1	inactive	
CC(=O)c1c(C)cc(C(C)(C)C)cc1C	inactive	
